Experimental findings from ChEMBL document CHEMBL3988442, “University of Dundee, Small-Polar-MMV Screening Library” (2021) are described below.

Holding throughout (design): scale not given: direction of the effect not stated beside the values
The target of assay [1] is Protein translocase subunit SecA (Escherichia coli (strain K12)) (UniProt P10408). Nature of the assay: Assay to Identify E. coli SecA ATPase Inhibitors. The settings on record: 30 µM. It counts as functional.
For assay [2], the target named is T1, Ubiquitin-activating enzyme e1, putative (Leishmania donovani (strain BPK282A1)) (UniProt E9BSI1).
T1 sequence (whole entry): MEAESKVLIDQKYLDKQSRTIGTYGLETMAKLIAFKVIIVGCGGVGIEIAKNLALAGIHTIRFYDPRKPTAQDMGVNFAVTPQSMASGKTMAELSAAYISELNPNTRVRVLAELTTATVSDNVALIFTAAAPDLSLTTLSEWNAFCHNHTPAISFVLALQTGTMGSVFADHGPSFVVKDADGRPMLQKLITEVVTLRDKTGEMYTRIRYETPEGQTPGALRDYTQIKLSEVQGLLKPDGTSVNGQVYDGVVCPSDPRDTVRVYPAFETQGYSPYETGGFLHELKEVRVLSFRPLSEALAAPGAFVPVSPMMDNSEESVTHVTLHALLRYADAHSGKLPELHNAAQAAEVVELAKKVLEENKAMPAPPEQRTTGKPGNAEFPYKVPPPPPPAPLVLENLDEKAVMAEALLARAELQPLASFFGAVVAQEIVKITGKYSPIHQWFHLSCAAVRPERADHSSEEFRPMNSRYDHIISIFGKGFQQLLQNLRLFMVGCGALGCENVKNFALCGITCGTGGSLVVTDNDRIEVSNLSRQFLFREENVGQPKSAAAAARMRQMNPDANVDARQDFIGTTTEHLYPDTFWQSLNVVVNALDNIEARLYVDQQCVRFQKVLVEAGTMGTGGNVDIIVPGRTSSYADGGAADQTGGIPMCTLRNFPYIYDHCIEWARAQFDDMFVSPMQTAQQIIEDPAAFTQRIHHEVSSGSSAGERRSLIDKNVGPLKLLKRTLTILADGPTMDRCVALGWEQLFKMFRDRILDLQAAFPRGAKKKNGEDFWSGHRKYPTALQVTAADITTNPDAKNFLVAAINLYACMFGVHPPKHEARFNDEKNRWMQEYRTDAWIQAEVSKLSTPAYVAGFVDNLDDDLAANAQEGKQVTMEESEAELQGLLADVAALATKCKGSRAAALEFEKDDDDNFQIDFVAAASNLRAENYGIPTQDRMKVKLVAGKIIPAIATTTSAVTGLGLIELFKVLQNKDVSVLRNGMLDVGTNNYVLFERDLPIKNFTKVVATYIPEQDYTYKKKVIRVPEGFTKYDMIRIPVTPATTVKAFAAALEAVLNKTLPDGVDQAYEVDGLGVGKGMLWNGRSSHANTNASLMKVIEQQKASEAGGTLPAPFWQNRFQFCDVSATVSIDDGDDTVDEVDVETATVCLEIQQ
Briefly: Leishmania donovani Ubiquitin Activating Enzyme (LdE1). It counts as functional. The conditions noted are these: 30 µM.

Assay [3] has as its target AMP-activated protein kinase, AMPK (Homo sapiens) (UniProt P54646+O43741+P54619+Q9UGJ0+Q9Y478+Q13131+Q9UGI9). Briefly: AMP-dependent Kinase enzyme assay. An in vitro enzyme assay that detects ADP turnover that is directly proportional to AMPK activity. This uses naive AMPK that is activated during the assay with MK-8722. The conditions noted are these: 30 µM. In kind it is functional.

The target of assay [4] is Sialic acid-binding Ig-like lectin 9 (Homo sapiens) (UniProt Q9Y336). Nature of the assay: Hs-Siglec9 ALPHAscreen SOP 20170721. The settings on record: 10 µM. Background: In Alpha technology, singlet oxygen from a donor bead excites a nearby acceptor bead.
The subject of a further assay is Trypanosoma cruzi. Briefly: Trypanosoma cruzi phosphomannomutase and mannose-1-phosphate guanylyltransferase assay. In kind it is functional. The settings on record: 10 µM.
The target in assay [5] is T2, Arginase-2, mitochondrial (Homo sapiens) (UniProt P78540).
T2 sequence (whole entry): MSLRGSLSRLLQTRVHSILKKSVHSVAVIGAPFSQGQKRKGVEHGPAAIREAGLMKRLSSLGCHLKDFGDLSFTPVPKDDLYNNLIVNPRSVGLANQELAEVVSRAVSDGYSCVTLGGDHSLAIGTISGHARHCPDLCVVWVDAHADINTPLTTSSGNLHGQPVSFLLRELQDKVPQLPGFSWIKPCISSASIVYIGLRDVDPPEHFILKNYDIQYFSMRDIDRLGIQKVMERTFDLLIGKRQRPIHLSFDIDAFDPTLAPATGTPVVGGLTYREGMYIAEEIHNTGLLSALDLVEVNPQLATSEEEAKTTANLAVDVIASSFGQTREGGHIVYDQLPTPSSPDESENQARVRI
Briefly: in vitro enzyme assay to detect the production of urea directly proportional to the activity of Arginase II. Further: in the data most compounds retested in dose-response had high values. In kind it is functional. The conditions noted are these: 33.3 µM.

For assay [6], the target named is T3, Proteasome subunit beta (Trypanosoma cruzi) (UniProt O96673).
T3 sequence (whole entry): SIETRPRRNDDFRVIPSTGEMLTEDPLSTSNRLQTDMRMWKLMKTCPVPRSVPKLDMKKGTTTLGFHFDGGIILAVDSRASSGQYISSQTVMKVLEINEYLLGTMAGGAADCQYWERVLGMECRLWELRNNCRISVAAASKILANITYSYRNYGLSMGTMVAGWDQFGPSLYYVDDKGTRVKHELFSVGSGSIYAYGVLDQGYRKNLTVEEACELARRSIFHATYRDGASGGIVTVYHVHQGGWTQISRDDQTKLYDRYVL
Nature of the assay: Trypanosoma cruzi proteasome chymotrypsin-like activity (TcProtChymo) assay. Further: in the data most compounds retested in dose-response had high values. It counts as functional. The settings on record: 9.37 µM.

The species entered for a further assay is Homo sapiens. Briefly: To identify inhibition of the IFN signalling (Jak-Stat) pathway via expression of an eGFP reporter gene under the control of an IFN-stimulated response element (ISRE) containing MxA promoter. The conditions noted are these: 30 µM. It counts as functional. (In a reporter assay the amount or activity of a reporter protein is the signal.)

Assay [7] addresses T4, Tyrosyl-tRNA synthetase, putative (Trypanosoma cruzi (strain CL Brener)) (UniProt Q4DSP6).
T4 sequence (whole entry): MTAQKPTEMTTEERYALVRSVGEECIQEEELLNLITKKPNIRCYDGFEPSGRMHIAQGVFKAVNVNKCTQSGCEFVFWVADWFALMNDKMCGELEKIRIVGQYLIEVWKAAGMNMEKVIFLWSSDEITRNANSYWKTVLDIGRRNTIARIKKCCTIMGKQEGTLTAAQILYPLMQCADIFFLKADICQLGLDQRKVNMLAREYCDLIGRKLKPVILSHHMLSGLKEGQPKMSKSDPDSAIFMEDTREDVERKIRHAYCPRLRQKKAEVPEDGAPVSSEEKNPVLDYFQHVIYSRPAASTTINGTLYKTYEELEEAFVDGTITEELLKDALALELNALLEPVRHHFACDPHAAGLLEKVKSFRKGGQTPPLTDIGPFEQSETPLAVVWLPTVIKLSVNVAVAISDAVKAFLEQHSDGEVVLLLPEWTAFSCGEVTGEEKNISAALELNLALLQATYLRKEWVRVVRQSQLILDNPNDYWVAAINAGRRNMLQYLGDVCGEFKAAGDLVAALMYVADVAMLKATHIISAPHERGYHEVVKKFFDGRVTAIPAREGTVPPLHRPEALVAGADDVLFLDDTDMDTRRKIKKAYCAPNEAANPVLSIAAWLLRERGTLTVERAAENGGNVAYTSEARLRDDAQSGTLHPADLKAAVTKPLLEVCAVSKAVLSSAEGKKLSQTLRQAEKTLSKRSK
Nature of the assay: Trypanosoma cruzi tyrosyl tRNA synthetase (TcYRS) _High Tyrosine SOP. Further: in the data most compounds retested in dose-response had high values. It counts as functional. The settings on record: 30 µM.

For assay [8], the target named is T4, Tyrosyl-tRNA synthetase, putative (Trypanosoma cruzi (strain CL Brener)). Briefly: Trypanosoma cruzi tyrosyl tRNA synthetase (TcYRS) SOP. In kind it is functional. The settings on record: 30 µM.
The target of assay [9] is Chromo domain-containing protein 1 (Saccharomyces cerevisiae (strain ATCC 204508 / S288c) (Baker's yeast)) (UniProt P32657). Nature of the assay: ScCHD-1 Enzyme Inhibition Assay. Further: in the data most compounds retested in dose-response had high values. In kind it is functional. The conditions noted are these: 30 µM.

For some of these results: Entries with a potency or affinity are not part of this list.

Chain of Sialic acid-binding Ig-like lectin 9 (Homo sapiens) (Q9Y336 whole entry): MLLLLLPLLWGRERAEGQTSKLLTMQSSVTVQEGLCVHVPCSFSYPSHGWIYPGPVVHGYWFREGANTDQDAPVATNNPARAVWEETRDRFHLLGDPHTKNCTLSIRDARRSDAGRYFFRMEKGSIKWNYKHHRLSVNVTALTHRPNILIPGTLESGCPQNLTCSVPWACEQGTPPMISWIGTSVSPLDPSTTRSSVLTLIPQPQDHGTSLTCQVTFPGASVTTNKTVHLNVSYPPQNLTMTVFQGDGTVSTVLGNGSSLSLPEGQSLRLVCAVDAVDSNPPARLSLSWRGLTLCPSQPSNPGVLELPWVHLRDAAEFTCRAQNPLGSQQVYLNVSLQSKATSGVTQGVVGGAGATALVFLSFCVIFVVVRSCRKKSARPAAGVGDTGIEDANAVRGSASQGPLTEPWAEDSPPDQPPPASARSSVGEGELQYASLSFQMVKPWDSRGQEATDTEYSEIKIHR
Chain of Protein translocase subunit SecA (Escherichia coli (strain K12)) (P10408 whole entry): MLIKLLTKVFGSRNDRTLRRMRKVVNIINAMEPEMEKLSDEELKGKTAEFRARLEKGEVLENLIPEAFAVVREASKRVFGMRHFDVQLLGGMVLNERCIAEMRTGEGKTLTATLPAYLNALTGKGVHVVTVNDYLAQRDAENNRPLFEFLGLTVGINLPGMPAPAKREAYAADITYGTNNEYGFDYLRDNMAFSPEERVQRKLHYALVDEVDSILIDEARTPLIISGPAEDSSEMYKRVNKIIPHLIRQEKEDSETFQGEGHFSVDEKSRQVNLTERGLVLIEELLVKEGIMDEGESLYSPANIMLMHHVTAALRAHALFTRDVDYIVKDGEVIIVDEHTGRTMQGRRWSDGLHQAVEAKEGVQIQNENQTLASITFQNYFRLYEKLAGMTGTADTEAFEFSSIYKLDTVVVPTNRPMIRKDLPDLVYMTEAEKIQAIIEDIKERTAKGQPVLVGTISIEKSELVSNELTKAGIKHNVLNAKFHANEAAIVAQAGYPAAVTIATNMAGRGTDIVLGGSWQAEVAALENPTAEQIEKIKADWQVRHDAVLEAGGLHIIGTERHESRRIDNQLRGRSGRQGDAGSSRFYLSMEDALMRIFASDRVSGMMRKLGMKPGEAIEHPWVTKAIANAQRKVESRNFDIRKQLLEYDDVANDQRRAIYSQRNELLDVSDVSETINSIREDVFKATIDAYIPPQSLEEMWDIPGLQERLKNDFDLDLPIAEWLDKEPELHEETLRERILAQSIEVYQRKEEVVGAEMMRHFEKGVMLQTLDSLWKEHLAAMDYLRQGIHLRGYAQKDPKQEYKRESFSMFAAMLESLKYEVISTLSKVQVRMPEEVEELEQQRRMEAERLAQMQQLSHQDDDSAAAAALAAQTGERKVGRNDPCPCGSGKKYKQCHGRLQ
Chain of Chromo domain-containing protein 1 (Saccharomyces cerevisiae (strain ATCC 204508 / S288c) (Baker's yeast)) (P32657 whole entry, the tested form may be a part): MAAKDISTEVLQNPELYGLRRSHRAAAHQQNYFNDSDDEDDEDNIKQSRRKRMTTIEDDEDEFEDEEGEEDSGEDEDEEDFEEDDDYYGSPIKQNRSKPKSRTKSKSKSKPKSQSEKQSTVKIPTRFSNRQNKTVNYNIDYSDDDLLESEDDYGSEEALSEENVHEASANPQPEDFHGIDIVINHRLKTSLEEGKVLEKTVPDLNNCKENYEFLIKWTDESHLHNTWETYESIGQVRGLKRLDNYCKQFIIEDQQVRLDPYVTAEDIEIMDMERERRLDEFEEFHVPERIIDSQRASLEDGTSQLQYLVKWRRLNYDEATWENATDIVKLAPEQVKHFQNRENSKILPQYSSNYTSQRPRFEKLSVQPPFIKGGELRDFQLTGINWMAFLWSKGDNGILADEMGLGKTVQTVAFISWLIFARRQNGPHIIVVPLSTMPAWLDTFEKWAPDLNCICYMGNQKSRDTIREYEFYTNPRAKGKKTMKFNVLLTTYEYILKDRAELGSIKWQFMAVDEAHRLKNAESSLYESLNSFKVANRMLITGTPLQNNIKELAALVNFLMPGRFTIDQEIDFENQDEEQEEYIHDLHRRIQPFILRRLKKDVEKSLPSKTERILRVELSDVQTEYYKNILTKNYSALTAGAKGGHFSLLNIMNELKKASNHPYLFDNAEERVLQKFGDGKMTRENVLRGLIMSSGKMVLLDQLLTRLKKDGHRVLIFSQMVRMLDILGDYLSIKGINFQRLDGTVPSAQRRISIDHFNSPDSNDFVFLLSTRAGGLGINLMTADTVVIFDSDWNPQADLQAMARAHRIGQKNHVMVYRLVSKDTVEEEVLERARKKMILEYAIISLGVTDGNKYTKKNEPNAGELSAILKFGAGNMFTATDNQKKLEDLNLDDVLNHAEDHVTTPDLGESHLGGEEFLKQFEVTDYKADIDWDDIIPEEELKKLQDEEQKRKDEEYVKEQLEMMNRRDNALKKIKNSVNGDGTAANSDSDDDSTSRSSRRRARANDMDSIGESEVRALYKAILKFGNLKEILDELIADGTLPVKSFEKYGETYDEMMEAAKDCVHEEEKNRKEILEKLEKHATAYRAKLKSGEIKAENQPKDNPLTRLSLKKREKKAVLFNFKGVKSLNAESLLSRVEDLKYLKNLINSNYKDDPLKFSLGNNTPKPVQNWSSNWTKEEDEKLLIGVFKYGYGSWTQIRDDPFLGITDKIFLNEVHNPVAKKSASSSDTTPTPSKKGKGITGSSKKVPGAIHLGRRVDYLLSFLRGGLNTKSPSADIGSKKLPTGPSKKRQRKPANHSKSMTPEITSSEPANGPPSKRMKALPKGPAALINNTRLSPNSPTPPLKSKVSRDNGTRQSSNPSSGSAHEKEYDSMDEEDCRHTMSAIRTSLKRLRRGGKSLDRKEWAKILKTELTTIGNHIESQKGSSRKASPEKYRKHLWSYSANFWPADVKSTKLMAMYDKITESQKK

For `CS(=O)(=O)NCC1CCCN(C(=O)Nc2cccnc2N2CCCC2)C1` (stereo unspecified), the Percent Effect in assay [1] was -5.11%; in assay [2] it was 13.2%; in [3] it was -26.3%; in assay [4] it was -7.09%; in the assay with Trypanosoma cruzi it was -6.33%; in assay [5], 2.37%. In addition, the Percent Effect in [6] was 16.4%; in the assay filed under Homo sapiens, -14.6%; in assay [7] it was 2.13%; in assay [8], 5.2%; in assay [9] it was -7%.
For `CCC(CO)N(Cc1ccccn1)C(=O)c1ccc2c(c1)CCO2` (stereo unspecified), the Percent Effect is -5.75% in assay [1]; 10.7% in [2]; -10.8% in assay [3]; 36.5% in assay [4]; 7.89% with Trypanosoma cruzi; 15.6% in assay [5]. Further, the Percent Effect in [6] was 13.4%; in the assay filed under Homo sapiens, 12.5%; in assay [7] it was 0.546%; in assay [8] it was 16.1%; in [9], -5.21%.
As to `Cc1ccc2c(n1)N(C)CCN(C(=O)NC1CC1)C2`, the Percent Effect in assay [1] was -5.82%; in assay [2], -2.67%; in assay [3] it was 117%; in assay [4], -1.66%; with Trypanosoma cruzi it was -7.53%; in assay [5], -57.2%. In addition, the Percent Effect was 4.96% in [6]; 18.6% in the assay listed under Homo sapiens; -3.12% in assay [7]; 5% in [8]; -9.39% in [9].
Turning to `CCN1CC(C(=O)NCc2ccccc2-n2cccn2)CC1=O` (stereo unspecified), the Percent Effect in [1] was -2.49%; in assay [2] it was 13%; in [3], 0.208%; in assay [4] it was 2.02%; in the assay with Trypanosoma cruzi, 2.45%; in [5], -1.05%. Also, the Percent Effect in assay [6] was 15%; in the assay filed under Homo sapiens, 11%; in [7], 5.71%; in [8], 23.5%; in [9] it was -8.96%.
As to `CC(C)c1nnc2ccc(N3CCC(C(=O)Nc4nccs4)CC3)nn12`, the Percent Effect was -2.74% in [1]; 9.33% in [2]; 5.47% in [3]; 1.19% in assay [4]; 3.54% in the assay on Trypanosoma cruzi; -0.528% in assay [5]. Besides, the Percent Effect in [6] is 12.6%; in the assay listed under Homo sapiens, 82.9%; in assay [7] it was 13.8%; in assay [8] it was 23.1%; in assay [9], -2.21%.
Turning to `CCCS(=O)(=O)c1ncc(CN2CCC(CO)CC2)n1CC1CCCO1` (stereo unspecified), the Percent Effect is 0.687% in assay [1]; -6.94% in [2]; -2.25% in assay [3]; -1.43% in [4]; -5.34% in the assay on Trypanosoma cruzi; 0.442% in [5]. Besides, the Percent Effect in [6] is 4.74%; in the assay listed under Homo sapiens, -4.14%; in [7] it was 0%; in assay [8] it was -7.69%; in assay [9], 5.71%.
As to `CN(C)C(=O)CN1CCCCC1c1nc(N)ncc1-c1ccccc1` (stereo unspecified), the Percent Effect is -1.46% in assay [1]; 2.67% in [2]; 10.4% in assay [3]; 1.52% in [4]; -2.95% in the assay with Trypanosoma cruzi; 2.1% in [5]. Also, the Percent Effect in [6] is 2.56%; in the assay filed under Homo sapiens it was -0.722%; in assay [7] it was 4.25%; in assay [8], 6.41%; in assay [9], -5.48%.
Take `CCCc1n[nH]c(C2CN(CCNS(=O)(=O)CC)CCO2)n1` (stereo unspecified): the Percent Effect in assay [1] is -1.25%; in [2] it was 19%; in assay [3], 4.75%; in assay [4], -2.28%; in the assay on Trypanosoma cruzi it was -0.718%; in [5], 1.5%. Also, the Percent Effect in assay [6] is 12.9%; in the assay filed under Homo sapiens, 18.3%; in assay [7], 8.33%; in [8] it was 15.2%; in assay [9], -20.1%.
On to `CC(C)(C)c1n[nH]c(C2CN(C(=O)c3cc(Cl)c[nH]3)CCO2)n1` (stereo unspecified), for which the Percent Effect in [1] is -6.35%; in assay [2] it was 15.8%; in assay [3], 3.14%; in assay [4], 10.4%; in the assay on Trypanosoma cruzi, 3.99%; in [5], -5.92%. Also, the Percent Effect is 17.2% in assay [6]; -3.03% in the assay listed under Homo sapiens; 2.13% in assay [7]; 15.6% in assay [8]; -6.65% in [9].
Regarding `O=C(NCCC(=O)N1CCCCCC1)c1c(O)cc(F)cc1F`, the Percent Effect in assay [1] is -5.59%; in [2] it was 7.79%; in [3], 1.53%; in assay [4] it was -4.08%; with Trypanosoma cruzi, 7.35%; in [5] it was -4%. For the same compound, the Percent Effect in assay [6] is 9.78%; in the assay listed under Homo sapiens, 6.03%; in assay [7], 2.86%; in assay [8] it was 14.1%; in assay [9], -20.3%.
Consider `NC(=O)NCCC(=O)NCc1cccnc1N1CCc2ccccc2C1`, for which the Percent Effect in assay [1] was -1.28%; in assay [2], 18.9%; in assay [3], -5.95%; in assay [4], 12.4%; in the assay with Trypanosoma cruzi, 6.75%; in assay [5], -3.23%. Also, the Percent Effect in [6] was 4.89%; in the assay listed under Homo sapiens, 1.04%; in [7], 7.53%; in [8], 23.5%; in assay [9] it was -7.12%.
